PubChem BioAssay (NCATS)
Inconclusive results are not listed. Unless noted, calls come from the whole dose curve; as a rule, active = well fitted curve in either direction with a large enough effect (not every such curve was filed as active); inconclusive = small, poorly fitted or top-dose-only effect, or another doubt; inactive = flat fitted curve, though single readings scatter.

How the values were obtained:
[1] = AP1 Signaling Pathway (AID 357); settings: ME-180 AP-1-bla reporter, EGF-induced, beta-lactamase ratio, 5 h; at 17.2 µM (top of the series) unless noted; note: % is set by controls: 0 for no effect and ±100 for the full control effect
Procedure, shortened: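 ME-180 cells with beta-lactamase reporter under AP-1 response element, stimulated with EC50 EGF; compounds tested in titration series, 5 h at 37 °C. CCF4 substrate added 2.5 h at room temperature; 460/530 nm emission ratio gave %activity and AC50.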

[2] = NFAT Signaling Pathway (AID 444); settings: Jurkat NFAT-bla M1, carbachol, beta-lactamase ratio, 5 h; at 17.2 µM (top of the series) unless noted;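 note: carbachol stimulus at about its EC50 of 1 µM final; % is set by controls: 0 for no effect and ±100 for the full control effect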
Procedure, shortened: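 Jurkat cells with NFAT-driven β-lactamase reporter and co-expressed M1 receptor, stimulated with carbachol (final 1 uM, ~EC50), compound titration, 5 h at 37 °C. CCF4 loaded 1 h at RT; 460/530 nm ratio gave %activity and AC50.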

[3] = Stat Signaling Pathway (AID 446); settings: ME-180 (cervical carcinoma) SIE beta-lactamase reporter, IL-6 stimulated, 5 h; at 17.2 µM (top of the series) unless noted;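 note: ME-180 cervical cancer cells given 40 pM IL-6 alongside compound; SIE-controlled beta-lactamase reporter measured as 460/530 nm FRET emission ratio; % is set by controls: 0 for no effect and ±100 for the full control effect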
Procedure, shortened: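 Emission at 460 and 530 nm (excitation 405 nm) reports SIE-controlled beta-lactamase in ME-180 cells. Cells received compound with 40 pM IL-6 for 5 hrs at 37 C; data scaled between 300 pM IL-6 and 125 nM JAK-inhibitor controls.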

[4] = biological target: Glucocorticoid receptor (Homo sapiens) (UniProt P04150); assay: GR-GFP Redistribution (AID 450;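 active = compounds whose dose series gives a full or clear partial fitted curve of increased nuclear translocation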; note: potency is the fitted concentration of half-maximal effect); settings: U2OS GR-GFP nuclear translocation, laser cytometry, 2 h; series mostly up to 20.6 µM
Sequence of Glucocorticoid receptor (Homo sapiens) (P04150 whole entry, looked up): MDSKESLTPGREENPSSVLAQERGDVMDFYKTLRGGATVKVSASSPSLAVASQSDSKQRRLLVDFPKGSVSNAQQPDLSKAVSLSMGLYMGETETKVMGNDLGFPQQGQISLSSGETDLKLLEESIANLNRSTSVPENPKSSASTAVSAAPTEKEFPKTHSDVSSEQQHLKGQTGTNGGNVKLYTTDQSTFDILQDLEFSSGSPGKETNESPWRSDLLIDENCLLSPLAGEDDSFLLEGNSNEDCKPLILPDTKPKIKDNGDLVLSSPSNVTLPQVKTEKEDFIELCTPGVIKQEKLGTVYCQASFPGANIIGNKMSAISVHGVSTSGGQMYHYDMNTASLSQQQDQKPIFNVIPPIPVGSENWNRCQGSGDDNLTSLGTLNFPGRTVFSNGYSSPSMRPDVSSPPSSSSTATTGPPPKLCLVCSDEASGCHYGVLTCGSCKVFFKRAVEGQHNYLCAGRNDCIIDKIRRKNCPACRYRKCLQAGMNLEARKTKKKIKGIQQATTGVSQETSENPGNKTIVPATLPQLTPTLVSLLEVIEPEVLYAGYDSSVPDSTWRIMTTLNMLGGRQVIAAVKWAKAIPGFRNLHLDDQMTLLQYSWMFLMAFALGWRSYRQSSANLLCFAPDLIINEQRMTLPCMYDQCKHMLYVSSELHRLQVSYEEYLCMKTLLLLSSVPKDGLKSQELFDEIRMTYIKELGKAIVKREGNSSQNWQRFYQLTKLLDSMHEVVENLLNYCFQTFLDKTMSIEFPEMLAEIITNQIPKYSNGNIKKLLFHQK

CC12CCC(=O)N1c1c(sc3nc(N4CCOCC4)c4c(c13)CCCC4)C(=O)N2 (stereo unspecified)
inactive: activity change, negative = inhibition [1] -25.1% | activity change, negative = inhibition [2] 8.35% | activity, negative = inhibition [3] -5.31% | Potency [4] > 20.6 µM

CC/C(C)=C1\SC(N2CCN(C(C)=O)CC2)=NC1=O
inactive: activity change, negative = inhibition [1] 2% | activity change, negative = inhibition [2] 5.99% | activity, negative = inhibition [3] 8.03% | Potency [4] > 20.6 µM

Cc1cc(C)nc(CC(N)=O)n1
inactive: activity change, negative = inhibition [1] 0.0367% | activity change, negative = inhibition [2] 4.47% | activity, negative = inhibition [3] -0.0254% | Potency [4] > 20.6 µM

CCCCCCC(=O)N1CCN(c2cc3c(cc2F)c(=O)c(C(=O)O)cn3CC)CC1
inactive: activity change, negative = inhibition [1] -1.28% | activity change, negative = inhibition [2] 7.84% | activity, negative = inhibition [3] 0.48% | Potency [4] > 20.6 µM

CC(=Nc1ccc(C)c(C)c1)C1=C(O)CCC1=O
inactive: activity change, negative = inhibition [1] 13.3% | activity change, negative = inhibition [2] -8.58% | activity, negative = inhibition [3] 24.8% | Potency [4] > 20.6 µM

O=C(C1=C(O)C(=O)N(CCCN2CCOCC2)C1c1ccccn1)c1cc2ccccc2o1 (stereo unspecified)
inactive: activity change, negative = inhibition [1] 0.283% | activity change, negative = inhibition [2] 1.99% | activity, negative = inhibition [3] -5.61% | Potency [4] > 20.6 µM

CCn1cc(C(=O)NCC2CCCO2)c(=O)c2cc(F)c(N3CCN(C)CC3)cc21 (stereo unspecified)
inactive: activity change, negative = inhibition [1] -11.4% | activity change, negative = inhibition [2] -20.1% | activity, negative = inhibition [3] -0.513% | Potency [4] > 20.6 µM

CC(=O)/C(C#N)=C1\NC(=O)C(Cc2ccccc2Cl)S1 (stereo unspecified)
inactive: activity change, negative = inhibition [1] 8.76% | activity change, negative = inhibition [2] -3.03% | activity, negative = inhibition [3] -6.04% | Potency [4] > 20.6 µM

COc1ccc(Oc2nc3c(c(=O)n(C)c(=O)n3C)n2Cc2cccc(OC)c2)cc1
inactive: activity change, negative = inhibition [1] -6% | activity change, negative = inhibition [2] -3.53% | activity, negative = inhibition [3] -2.94% | Potency [4] > 20.6 µM

Cc1cccc(C)c1N1C(=O)C2ON(c3ccccc3)C(c3ccncc3)C2C1=O (stereo unspecified)
inactive: activity change, negative = inhibition [1] 1.5% | activity change, negative = inhibition [2] 11.5% | activity, negative = inhibition [3] -5.83% | Potency [4] > 20.6 µM

Cc1cc(=O)oc2cc(OCC(=O)NCc3cccnc3)ccc12
inactive: activity change, negative = inhibition [1] 0.0607% | activity change, negative = inhibition [2] -8.13% | activity, negative = inhibition [3] -2.73% | Potency [4] > 20.6 µM

COc1cc(C2C3C(=O)N(c4ccccc4)C(=O)C3ON2c2ccccc2)ccc1O (stereo unspecified)
inactive: activity change, negative = inhibition [1] 2.35% | activity change, negative = inhibition [2] 7.65% | activity, negative = inhibition [3] -2.83% | Potency [4] > 20.6 µM

Clc1ccc2[nH]c3c(NCCCN4CCOCC4)ncnc3c2c1
inactive: activity change, negative = inhibition [1] 17% | activity change, negative = inhibition [2] -2.05% | activity, negative = inhibition [3] -2.1% | Potency [4] > 20.6 µM

CCCC1CC(=O)OC1(C)C(=O)CSc1n[nH]c(-c2ccccc2)n1 (stereo unspecified)
inactive: activity change, negative = inhibition [1] -6.44% | activity change, negative = inhibition [2] 8.59% | activity, negative = inhibition [3] -7.88% | Potency [4] > 20.6 µM

CCOc1cccc(-c2nnc3sc(-c4cccs4)nn23)c1
inactive: activity change, negative = inhibition [1] -12.6% | activity change, negative = inhibition [2] -10.8% | activity, negative = inhibition [3] 5.52% | Potency [4] > 20.6 µM

CN(Cc1ccccc1)Cc1c[nH]c2ccccc12
inactive: activity change, negative = inhibition [1] 15.6% | activity change, negative = inhibition [2] -28.7% | activity, negative = inhibition [3] 7.69% | Potency [4] > 20.6 µM

CCCSc1nc(O)c(C2OC(=O)c3c2ccc(OC)c3OC)c(=O)n1C (stereo unspecified)
inactive: activity change, negative = inhibition [1] 17.4% | activity change, negative = inhibition [2] -4.09% | activity, negative = inhibition [3] 3.93% | Potency [4] > 20.6 µM

CCCCN1C(=O)C(O)=C(C(C)=O)C1c1ccc(OC)cc1OC (stereo unspecified)
inactive: activity change, negative = inhibition [1] 8.36% | activity change, negative = inhibition [2] 16.7% | activity, negative = inhibition [3] -4.22% | Potency [4] > 20.6 µM

CCOc1ccc(-n2c3nc4ccccc4nc3c3c(=O)n(Cc4ccco4)cnc32)cc1
inactive: activity change, negative = inhibition [1] -1.51% | activity change, negative = inhibition [2] -9.2% | activity, negative = inhibition [3] -2.34% | Potency [4] > 20.6 µM
